KinaseGlo FLuc – counter-screen: inhibitors of Kinase-Glo firefly luciferase | Potency, µM (titrated, usually from 38.3 µM), hits mostly inhibitors | Q27757 | AID 1379 | Kinase-Glo luciferase, ATP luminescence, 8 min | hit rate 0.28% among 200,000; further: nearly all actives have a fitted effect of over 60% in size
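Light output from Kinase-Glo luciferase with luciferin and 10 uM ATP in 50 mM imidazole pH 7.2, KCl, MgCl2, Tween 20, BSA; compound pin-delivered, 8-min ambient incubation, then luminescence read.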
Rab9 prom act – activates the Rab9 promoter; Huh7 Rab9 promoter-luciferase reporter, luminescence, 24 h; Potency, µM (series often up to 9.22 µM), most hits filed as activators; hit rate 2.8% among 320,000; further: nearly all actives have a fitted effect of over 60% in size
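Using Huh7 cells stably transfected with Rab9 promoter–luciferase, compounds were incubated 24 h at 37 °C, 5% CO2; luciferase luminescence was read 10 min after reagent addition.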
NPC1 promoter act – activators of NPC1 promoter. Huh7 NPC1 promoter luciferase reporter, 24 h. Potency, µM (doses to about 9.22 µM), usual class: activators. hit rate 2.4% among 320,000; further: nearly all actives have a fitted effect of over 60% in size
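Quantitative HTS used a cell-based reporter: Huh7 cells stably bearing the NPC1 promoter upstream of luciferase were treated with compounds for 24 h, and promoter activation was read as luminescence.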
FLuc counter – firefly luciferase modulation, counter-screen for miR-21 project; P08659; purified FLuc, Km substrates, luminescence inhibition; Potency, µM (titrated, usually from 57.5 µM), hits mostly inhibitors; hit rate 6.9% among 360,000; AID 588342; further: nearly all actives have a fitted effect of over 55% in size
Target sequence (P08659 whole entry, looked up): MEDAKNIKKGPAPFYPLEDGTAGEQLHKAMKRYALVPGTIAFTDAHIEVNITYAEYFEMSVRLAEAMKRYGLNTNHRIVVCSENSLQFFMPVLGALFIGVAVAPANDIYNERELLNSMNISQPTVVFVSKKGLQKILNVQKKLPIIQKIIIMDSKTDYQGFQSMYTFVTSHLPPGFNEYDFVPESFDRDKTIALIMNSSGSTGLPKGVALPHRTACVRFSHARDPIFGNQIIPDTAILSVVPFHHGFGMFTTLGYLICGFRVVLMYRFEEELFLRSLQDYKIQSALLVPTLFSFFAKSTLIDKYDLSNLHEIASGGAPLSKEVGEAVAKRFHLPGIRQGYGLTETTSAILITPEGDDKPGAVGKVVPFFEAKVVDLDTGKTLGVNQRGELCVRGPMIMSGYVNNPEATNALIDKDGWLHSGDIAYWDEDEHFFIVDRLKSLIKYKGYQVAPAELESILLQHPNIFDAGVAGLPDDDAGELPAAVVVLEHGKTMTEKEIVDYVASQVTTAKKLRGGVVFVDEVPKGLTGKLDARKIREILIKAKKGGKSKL
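Purified P. pyralis luciferase, 10 nM final, with Km-level 10 uM D-luciferin and 10 uM ATP in 50 mM Tris acetate pH 7.5, 10 mM Mg acetate, 0.01% Tween-20, 0.05% BSA; 6-point qHTS titration about 60 µM downward; luminescence read.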
SMN2 splice up – SMN2 splice variant enhancement. HEK293 SMN2-luciferase splicing reporter, luminescence, 30-36 h. Potency, µM (titrated, usually from 46.1 µM), most hits filed as activators. hit rate 2.8% among 210,000. AID 1458; further: nearly all actives have a fitted effect of over 55% in size
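qHTS luciferase splicing reporter: luminescence rises when SMN2 exon 7 is included in transfected HEK293 cells. Compound exposure lasted 30-36 h at 37C, with 4.5 mM final sodium butyrate as control, followed by a ONE-Glo read.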
ELG1 genotox – inducers of genotoxicity in HEK293T ELG1-luciferase cells. HEK293T ELG1-luciferase reporter, luminescence, 16 h. Potency, µM (titrated, usually from 46 µM), hits mostly activators. hit rate 1.3% among 330,000; further: nearly all actives have a fitted effect of over 60% in size
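HEK293T cells expressing luciferase-tagged ELG1 were exposed to compound or DMSO vehicle for 16 hr at 37 °C and 5% CO2. Luciferase activity was then measured with ONE-Glo after 30 min at room temperature.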
A number is an active result; n = inactive; u = inconclusive; x = no result shown; ! = not confirmed by another sample; [ ] = dose if it differs, or a comment. Rows were chosen to be rich in hits. Some 7.5% of all compounds tested hit in one or more screens of this group. The call rests on the fitted dose curve; in most records, active means well fitted curve in the direction sought with a large enough effect; inconclusive means small, poorly fitted or top-dose-only effect, or another doubt; inactive means no such curve, though single readings can be large; an effect the other way counts as inactive or inconclusive.

SMILES | KinaseGlo FLuc | Rab9 prom act | NPC1 promoter act | FLuc counter | SMN2 splice up | ELG1 genotox
CCOc1ccc(NC(=O)Nc2cccn(Cc3ccccc3)c2=O)cc1 | n | n | n | 9.5µM | n | n
CC(=O)NC(Nc1c(C)n(C)n(-c2ccccc2)c1=O)C(Cl)(Cl)Cl (stereo not drawn) | n | n | n | n | n | n
O=S(=O)(c1ccccc1F)N1CCN(CCc2ccccc2)CC1 | x | n | n | n | x | n
COc1cc(NC(=O)CSc2ncnc3scc(-c4ccccc4)c23)c(C(=O)O)cc1OC | n | n | n | 15.1µM | n | n
COc1ccccc1CNS(=O)(=O)c1ccc(-n2cccn2)cc1 | x | n | n | n | x | n
COc1cccc(/C=C2\N=C(C3CCCCC3)OC2=O)c1OC | n | n | n | 15µM | n | n
O=C(CSc1nnc(Nc2ccccc2)s1)Nc1ccc(S(=O)(=O)N2CCOCC2)cc1 | n | n | n | 11µM | n | n
CC(/C=C/c1ccco1)=N\NC(=O)c1cc(C)[nH]n1 | n | n | n | n | n | n
COCCCN(C(C)=O)c1nc(-c2ccccc2)cs1 | n | u | n | u | x | 13µM
CC(=O)Nc1cccc(NC(=O)Nc2ccc(C(C)=O)cc2)c1 | n | n | n | 11µM | n | u
O=C(NC1CCCCC1)c1n[nH]c2c1CC(c1ccccc1)CC2 (stereo not drawn) | x | 1.78µM | 2.24µM | 3.01µM | x | u
Cc1ccc(C(=O)NCCN2CCOCC2)cc1 | n | n | n | n | n | n
Cn1c(CCNC(=O)C2CCCCC2)nc2cc(NC(=O)c3cccs3)ccc21 | n | n | n | n | n | u
O=C(Nc1nc2c(s1)CCCC2)c1ccc2ncsc2c1 | n | u | u | 2.4µM | 0.5µM | u
COC(=O)c1csc2c(C(F)(F)F)cc(N3CCN(C(=O)Nc4ccccc4)CC3)nc12 | x | n | n | n | x | n
O=C(Nn1cnnc1)c1ccncc1 | x | n | n | n | x | n
CO/N=C1\CN(c2nc3c(cc2F)c(=O)c(C(=O)O)cn3C2CC2)CC1CN (stereo not drawn) | n | x | x | x | n | x
Oc1ccc2ccccc2c1CNc1ccc(Br)cc1 | x | n | n | n | x | n
COc1ccc(-c2nc3ccccc3o2)cc1NC(=O)C(C)(C)Oc1ccc(Br)cc1 | x | x | x | n | n | x
CC(C)(C)c1ccc(C(=O)NCC(=O)N/N=C/c2ccccc2OCC(=O)O)cc1 | n | n | n | 17µM | n | n
COc1ccc(C(=O)CSc2ccc(-c3ccc(C)cc3)nn2)cc1 | n | n | n | 10.7µM | 14.1µM | n
O=C(CCc1nnc(CCCCc2ccccc2)o1)NCCN1CCOC1=O | n | n | n | 16.9µM | x | n
C(=C\c1ccco1)/c1ccc2ccccc2n1 | x | 3.98µM | u | 1.2µM | x | u
Cc1ccc(CC(=O)Nc2nc3c(s2)CCCC3)cc1 | n | n | n | u | x | n
COc1ccc(CNC(=O)CCc2c(C)nn(-c3ccc(N4CCCCC4)nn3)c2C)c(OC)c1 | x | x | x | n | x | x
SMILES | KinaseGlo FLuc | Rab9 prom act | NPC1 promoter act | FLuc counter | SMN2 splice up | ELG1 genotox
O=C(CSc1nnc(-c2ccco2)o1)c1ccccc1 | n | u | u | u | n | n
Cc1cc(Nc2cccc(C(=O)O)c2)n2nc(C)nc2n1 | x | x | x | n | n | x
COc1ccccc1CC(=N)N1C[C@@H]2C(=O)CCC(c3ccccc3)(c3ccccc3)[C@@H]2C1 | n | x | x | x | x | x
CC(C)CC(=O)Nc1cccc(-c2csc(-c3ccccc3)n2)c1 | n | n | n | u | u | n
COc1ccc(Cn2cccc(NC(=O)Nc3cccc(C#N)c3)c2=O)cc1 | n | n | n | n | n | n
COc1ccc(C(=O)COC(=O)c2cccc(-n3cnnn3)c2)c(OC)c1 | x | 3.5µM | 4µM | 11µM | x | u
O=C(N/N=C/c1ccncc1)c1cc2ccccc2cc1O | x | n | n | 7.57µM | x | u
COc1ccc(Nc2cc(Nc3cccc(OC)c3)ncn2)cc1 | x | u | u | 2.7µM | x | u
O=C(NCCc1ccccc1)C1CCC(=O)N(Cc2ccc(Cl)cc2)C1 (stereo not drawn) | x | n | n | n | x | n
CCc1ccc2oc(-c3cccc(NC(=O)c4cc5ccccc5o4)c3)nc2c1 | x | x | x | 2.39µM | u | x
C/C(O)=C/c1nc2ccccc2[nH]c1=O | n | n | n | n | n | n
COc1ccccc1-c1cc(C(=O)NCc2ccccc2)no1 | n | n | n | 24µM | n | n
Cc1ccc(/C=C/C(=O)c2ccccc2O)cc1 | x | n | n | 1.2µM | x | u
O=C(NC1CCCC1)C(c1cccs1)N(C(=O)c1csnn1)c1ccccc1F (stereo not drawn) | x | n | n | n | x | n
COc1ccccc1N1CCN(C(=O)c2cn(C)c3ccc(S(=O)(=O)N(C)C4CCCCC4)cc3c2=O)CC1 | x | x | x | n | n | x
COc1ccc(S(=O)(=O)N(C)CC(=O)NC2CC2)cc1OC | x | n | n | n | x | n
CCOC(=O)CSc1nc2ccc(C)cc2cc1C#N | n | 1.41µM | 2.82µM | 12µM | 15.8µM | 2.31µM
Cc1ccc(NC(=O)C2Cc3ccccc3N2C(=O)c2ccccc2)cc1Cl (stereo not drawn) | x | x | x | n | x | x
CC1CC(C)CN(CCCNC(=O)CN2C(=O)CSc3ccc(S(=O)(=O)N4CCCCC4)cc32)C1 (stereo not drawn) | x | n | n | n | x | n[9.26 µM]
Cc1nc(SCCC(=O)O)c2cc(-c3ccccc3)sc2n1 | x | n | n | 0.675µM | x | n
O=C(c1ccccc1Cl)N1CCCC(c2nc3c(nnn3Cc3ccc(F)cc3F)c(=O)[nH]2)C1 (stereo not drawn) | x | x | x | n | n | x
CCOc1ccc2nc(SCc3ccc(OC)cc3)sc2c1 | n | n | n | 13.5µM | n | n
COCC1CCCN(C(=O)c2ccc3nc(Cc4cccc(Cl)c4)oc3c2)C1 (stereo not drawn) | x | 2.2µM | 3.2µM | 13µM | x | u
CCN(C(=O)C1CCCN(c2ncnc3onc(-c4ccc(F)cc4)c23)C1)c1ccccc1 (stereo not drawn) | x | x | x | n | x | x
Cc1ccc(CNC(=O)Cc2noc3ccccc23)cc1 | n | 1.8µM | 0.89µM | 6.7µM | x | u
Cc1ccc(C(=O)Nc2ccccc2C(=O)OCc2cc(=O)n3nc(C4CC4)sc3n2)cc1 | x | x | x | n | x | x
O=C(c1csnn1)N1CCC2(CCCN(c3ccncc3)C2)CC1 | n | x | x | x | n | x
O=C(O)c1ccc(-n2ncc3c2/C(=C/c2cccc([N+](=O)[O-])c2)CC3)cc1 | x | 2.82µM | 1.58µM | 10.7µM | x | n
COc1ccc(C(=O)Nc2nnc(S(=O)(=O)N3CCC(C)CC3)s2)cc1OC | x | n | n | 3.38µM! | x | n

From PubChem BioAssay
